Test results: PubChem BioAssay (NCI)
Compounds without any hit were thinned out: in the full panel of roughly 79,000, 15% have a hit. Activity calls are given as the source filed them. No stated cut-off is given here; in the data, active means growth inhibition above about 70%; inactive means the rest.

Key:
[1] = NCI Yeast Anticancer Drug Screen. Data for the rad50 strain (AID 155);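 further: 0% = growth of vehicle-only cultures of the same strain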; conditions: S. cerevisiae rad50 strain growth inhibition; at 50.0 µM; stronger effect = higher value
Summary of the method: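 Genetically altered yeast (DNA repair pathway); compound treatment; growth inhibition vs vehicle ctrl.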

[2] = NCI Yeast Anticancer Drug Screen. Data for the mec2-1 strain (AID 157); conditions: S. cerevisiae mec2-1 strain, at 50.0 µM, stronger effect = higher value
Summary of the method: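 Test agents were screened against the mec2-1 yeast strain, with defined DNA repair or cell cycle alteration. Growth was scored as inhibition against vehicle-only controls.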

[3] = NCI Yeast Anticancer Drug Screen. Data for the sgs1 mgt1 strain (AID 161);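 further: 0% = growth of cultures given vehicle only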; conditions: S. cerevisiae sgs1 mgt1 strain, at 50.0 µM, stronger effect = higher value
Summary of the method: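 Genetically altered yeast, compound exposure, growth inhibition relative to vehicle.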

[4] = NCI Yeast Anticancer Drug Screen. Data for the cln2 rad14 strain (AID 165);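 further: 0% = growth equal to vehicle treated cultures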; conditions: S. cerevisiae cln2 rad14 strain, at 50.0 µM, stronger effect = higher value
Summary of the method: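 Growth of compound-exposed yeast (cln2 rad14 genotype) measured and expressed as inhibition relative to vehicle.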

[5] = NCI Yeast Anticancer Drug Screen. Data for the bub3 strain (AID 167); conditions: S. cerevisiae bub3 mutant strain, at 50.0 µM, stronger effect = higher value
Summary of the method: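 Yeast carrying a defined mutation is treated with each compound, and growth is compared with that of vehicle-exposed cells to give inhibition.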

[6] = NCI Yeast Anticancer Drug Screen. Data for the mlh1 rad18 strain (AID 175); conditions: S. cerevisiae mlh1 rad18 strain growth inhibition; at 50.0 µM; stronger effect = higher value
Summary of the method: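 In this whole-cell yeast screen, a strain with altered DNA damage repair is challenged with compound, and its growth is measured against matched vehicle-treated controls.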

Measured: growth inhibition

CCCC(SCCO)C(CC)CSCCO (stereo not given)
inactive: [1] -16.8% | [2] -9.55% | [3] 2.65% | [4] -14.5% | [5] 13.1% | [6] 5.7%

CC1S(=O)(=O)OCCCOS1(=O)=O
inactive: [1] -22.8% | [2] -19.2% | [3] -9.95% | [4] -13.2% | [5] -2.45% | [6] -17.6%

N#Cc1cc(C#N)c(N)nc1N
inactive: [1] 14.1% | [2] 6.35% | [3] 1.8% | [4] 13.4% | [5] -1.25% | [6] -5.7%

CC(C)=CC1C(CBr)C1(C)C (stereo not given)
inactive: [1] 2.3% | [2] -15.2% | [3] -12.2% | [4] -26.2% | [5] -10.1% | [6] -11%

CC(C)CCCC(C)C1CCC2C3CC=C4CC(C(=O)O)CCC4C3CCC12C (stereo not given)
inactive: [1] 26.8% | [2] 21.6% | [3] 14.1% | [4] 21.2% | [5] -3.5% | [6] 22.6%

O=C(O)c1c(-c2ccc(Cl)cc2)c(-c2ccc(Cl)cc2)nn(CCO)c1=O
inactive: [1] 33.8% | [2] 25.8% | [3] 33.4% | [4] 7.4% | [5] 1.5% | [6] 35.6%

N#CC(C#N)=CNC(=S)c1ccncc1
inactive: [1] -21.1% | [2] -33.6% | [3] -19.6% | [4] 6.7% | [5] -4.85% | [6] -24.2%

CC(O)CCNc1nnc2c3ccccc3n(C)c2n1 (stereo not given)
inactive: [1] 5.95% | [2] 0.65% | [3] 0.1% | [4] 44.2% | [5] 5.3% | [6] -16.2%

CCCCCCCCCCCCCCC[N+](C)(C)C
active: [1] 99.5% | [2] 99.3% | [4] 99.2% | [5] 97.5% | [6] 99.5%
inactive: [3] 36.1%

CC1=N/C(=C/c2ccccc2)C(=O)O1
inactive: [1] 7.6% | [2] 0.75% | [3] 11.6% | [4] -26.7% | [5] 12.5% | [6] 10%

Cn1c(=S)[nH]c2cc(Cl)c(Cl)cc21
inactive: [1] 17.4% | [2] -3.05% | [3] 0.55% | [4] -21.7% | [5] -14.7% | [6] 20.4%

C=CCN1C(=O)c2ccccc2S1(=O)=O
inactive: [1] 8.2% | [2] -2.35% | [3] -5.95% | [4] -27.8% | [5] -3.15% | [6] 3.55%

C/C(C#N)=C1/Nc2ccccc2NC1=O
inactive: [1] 0.55% | [2] 9.25% | [3] -24.6% | [4] -10.4% | [5] 15.1% | [6] 4.55%

O=c1[nH]c2ccc(Cl)cc2[nH]c1=O
inactive: [1] -7.05% | [2] 5% | [3] -10.5% | [4] 0.3% | [5] -1.45% | [6] 0.9%

CNC(=O)c1ccccc1Sc1ccccc1
inactive: [1] -4.25% | [2] -15.8% | [3] -16.3% | [4] -34.8% | [5] 0.2% | [6] 3.15%

CCCCNc1ncnc2c1cnn2-c1ccccc1
inactive: [1] 7% | [2] -1% | [3] 3.2% | [4] -26.9% | [5] -4.75% | [6] 0%

CC(=C/C=C/C=C(C)\C=C\C=C(\C)C(=O)O)/C=C/C=C(/C)C(=O)O
inactive: [1] 18.1% | [2] -7.95% | [3] 8.65% | [4] 7.75% | [5] 16.4% | [6] 16.9%

Cc1ccc(C)c(OC(=O)NC2CCCCC2)c1
inactive: [1] -4.9% | [2] -15.1% | [3] -15.1% | [4] -57.6% | [5] 0% | [6] -19.9%

C#CCN(CC#C)C(=O)CCCCCCCCC=C
active: [1] 97% | [2] 96.5% | [3] 97% | [4] 86% | [5] 97.5% | [6] 97.2%

O=c1c2ccccc2[nH]c2c(O)ccc(O)c12
inactive: [1] 18.3% | [2] -1.65% | [3] 6.55% | [4] 7.65% | [5] -1.55% | [6] 12.7%

C/C(CCc1ccccc1Br)=N/NC(N)=O
inactive: [1] -11.1% | [2] -0.9% | [3] -8.55% | [4] -34.4% | [5] 2.6% | [6] -11.3%

COc1ccc(NCC(=O)Nn2c(-c3ccccc3)nc3ccccc3c2=O)cc1
inactive: [1] -37% | [2] -48.2% | [3] 4% | [4] 0.4% | [5] 4.15% | [6] -18.4%

CCOc1c(OC)ccc(C(C)=O)c1O
inactive: [1] -17.8% | [2] -15.2% | [3] -22.1% | [4] -2.35% | [5] 3% | [6] -17.2%

C1CCC(c2nn[nH]n2)CC1
inactive: [1] 2.3% | [2] -7.05% | [3] 3.25% | [4] 11.7% | [5] 8.05% | [6] 1%

CC1c2c(cc(=O)n(C)c2O)C(=O)N1Cc1ccccc1 (stereo not given)
inactive: [1] 2% | [2] 5.75% | [3] 8.7% | [4] -2.6% | [5] 2.45% | [6] -9.4%

O=[N+]([O-])c1ccc(S(=O)(=O)Nc2ccccc2-c2ccccc2)cc1
active: [1] 99% | [2] 99% | [3] 99.3% | [4] 98.2% | [5] 98.8% | [6] 98.7%

O=C(/C=C/c1ccc(O)cc1)c1ccc(Cl)cc1
inactive: [1] -17.7% | [2] -22.9% | [3] -18.6% | [4] -36.9% | [5] 20.4% | [6] -16.4%

O=C(c1cccs1)c1ccc2ccccc2c1C(=O)O
inactive: [1] -6.95% | [2] -11% | [3] -0.85% | [4] 3.9% | [5] 58.5% | [6] 4.7%

COC(=O)C(Cc1ccccc1)NCCN (stereo not given)
inactive: [1] -0.1% | [2] 7.4% | [3] -3.9% | [4] -17% | [5] -5.95% | [6] 2.1%

NNC(=O)c1ccc[n+](CCc2ccccc2)c1
inactive: [1] -1.25% | [2] -8.55% | [3] -34% | [4] -34% | [5] -30.4% | [6] -5.5%

O=C1c2ccccc2S[C@@H](O)[C@@H]2CCCN12
inactive: [1] -31.9% | [2] -13.7% | [3] -64.7% | [4] -13.7% | [5] -41.8% | [6] -41.7%

CCC1(C)NN=C2C(=CC=C3NNC(C)(CC)N32)n2cccc21 (stereo not given)
inactive: [1] 36.9% | [2] 8.8% | [3] -19.1% | [4] 3.5% | [5] -2.65% | [6] 26.4%

O=c1c(C(c2ccc(Cl)cc2)c2c(O)c3ccccc3n(-c3ccccc3)c2=O)c(O)c2ccccc2n1-c1ccccc1
inactive: [1] -12.9% | [2] -0.65% | [3] -9.95% | [4] -12.4% | [5] -0.8% | [6] -3.4%

CC1C=CC(C)S(=O)N1C(=O)Cc1ccccc1 (stereo not given)
inactive: [1] -2.6% | [2] -14.6% | [3] -9.35% | [4] -16.9% | [5] -25.5% | [6] -19.6%

NC(=O)c1sc(N2CCCC2)nc1N
inactive: [1] 13.2% | [2] 23.9% | [3] 22.1% | [4] 0.95% | [5] 9.8% | [6] 9.05%

NC1CC(=O)C(CC2C(=O)CC(N)CC2=O)C(=O)C1 (stereo not given)
inactive: [1] -1.3% | [2] 0.05% | [3] 3.35% | [4] -1.8% | [5] -1.15% | [6] -3.65%

O=CNCC(=O)Nc1ccccc1
inactive: [1] -8.4% | [2] -2.45% | [3] -3.45% | [4] -6.9% | [5] 10.8% | [6] -10.4%

O=C(CP(c1ccccc1)c1ccccc1)c1cccc(C(=O)CP(c2ccccc2)c2ccccc2)c1
inactive: [1] -4.3% | [2] -22.1% | [3] -5.05% | [4] -8.6% | [5] -14.3% | [6] -19.4%

CC1=CC(OC2CCCCO2)CC(C)(C)C1 (stereo not given)
inactive: [1] -5.2% | [2] -3% | [3] -11% | [4] -16.4% | [5] 0.05% | [6] -5.15%

O=C1c2ccccc2-c2ccc(-c3ccc4c5c(cccc35)C(=O)c3ccccc3-4)c3cccc1c23
inactive: [1] -21.9% | [2] -27.6% | [3] -7.9% | [4] -0.85% | [5] -31.3% | [6] -34.2%
